Bioassay records deposited in PubChem BioAssay by several laboratories.
tim23-1 inh: growth inhibitors of tim23-1 mutant yeast, primary screen, luminescence, uHTS; S. cerevisiae tim23-1 growth, BacTiter-Glo luminescence, 24 h; inhibition, % at 20 µM; 1.3% of 330,000 active; AID 463212, 2010;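 active = growth inhibition of the mutant yeast at or above 50%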;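 note: temperature-sensitive mutant grown at 25 °C; plate controls were DMSO-treated mutant yeast for no effect and medium wells lacking yeast for full effect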
SKKanGAS inh: S. pyogenes SKKanGAS growth inhibitors in kanamycin, primary screen, streptokinase expression inhibitor project, SKKanGAS strain, BacTiter-Glo luminescence; 6 h; inhibition, % at 7.5 µM; 1.3% of 300,000 active; AID 1662, 2009;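 active = mean replicate score, as percent of positive control median, at least 50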;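 note: strain carries kanamycin resistance gene driven by streptokinase promoter and grows in 40 µg/ml kanamycin; loss of luminescence reflects streptokinase promoter inhibition or plain growth inhibition; 0% = median of DMSO wells and 100% = positive control at its reference dose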
tim10-1 inh: growth inhibitors of tim10-1 mutant yeast, primary screen, luminescence, uHTS; S. cerevisiae tim10-1 ts strain growth, BacTiter-Glo, 24 h; inhibition, % at 20 µM; 2.2% of 330,000 active;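 active = inhibition of at least 40%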;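 note: mutant grown at 25 °C; 0% = DMSO wells with yeast and 100% = wells holding no yeast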
PfHsp90 set2: growth inhibition of PfHsp90-expressing yeast, primary screen, antimalarial PfHsp90 inhibitor project, S. cerevisiae, BacTiter-Glo luminescence, single point, set 2 | BacTiter-Glo ATP, 48 h; yeast lacking PDR1 and PDR3 efflux regulators | inhibition, % at 9.4 µM | 0.32% of 310,000 active | AID 504621, 2011;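 active = every replicate shows inhibition above about 80%, whatever the replicate mean, limit read from the data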;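 note: 0% = DMSO neutral controls and 100% = 20 µM radicicol positive controls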
TIM10 inh: growth inhibitors of isogenic TIM10 control yeast, primary screen, counter-screen for tim10-1 yeast inhibitor project, luminescence, uHTS. S. cerevisiae TIM10 strain growth, BacTiter-Glo luminescence, 24 h. inhibition, % at 10 µM. 1.4% of 330,000 active;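 active = inhibition of 40% or more at the single tested concentration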;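 note: wild-type TIM10 isogenic control strain grown at permissive 25 °C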
V-ATPase pHluor: regulators of yeast V-ATPase proton pumping, primary screen, pHLuorin cytosolic pH fluorescence | S. cerevisiae | AID 504577, 2011 | 0.37% of 350,000 active | response, % at 10 µM; in the data active = response mostly above about 7.3%, no sharp cut-off; inactive = mostly below about 5.4%; note: actives read high
tim10-1 conf: growth inhibitors of tim10-1 mutant yeast, confirmation, single concentration, luminescence, S. cerevisiae; shares compounds with tim10-1 inh; S. cerevisiae tim10-1 ts strain growth, BacTiter-Glo, 24 h; inhibition, % at 20 µM; 56% of 7,400 active;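 active = inhibition of yeast growth at or above a set limit in either of two repeat tests at 20 µM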;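 note: tim10-1 mutant grown at permissive 25 °C to find synthetic lethal compounds; 0% = DMSO yeast wells and 100% = medium wells without yeast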
* = called active by the depositor; . = not tested or not shown. Only some compounds are listed: those with a hit (about 4.6% of all), similar ones and a draw of the others.

SMILES	tim23-1 inh	SKKanGAS inh	tim10-1 inh	PfHsp90 set2	TIM10 inh	V-ATPase pHluor	tim10-1 conf
CC1Cc2ccccc2N1C(=O)COC(=O)c1ccc(Br)o1 (stereo not drawn)	4	2	24	.	3	0	.
Cc1cc(C)nc(SCc2cc(=O)c(OC(=O)c3cc([N+](=O)[O-])ccc3Cl)co2)n1	14	0	32	-4	11	1	.
O=C(Nc1cccc(C(=O)N2CCN(c3cccc(Cl)c3)CC2)c1)c1ccccc1	31	9	48*	.	36	-2	37*
CCC(C)c1ccc(NC(=O)Nc2cccnc2)cc1 (stereo not drawn)	36	-19	43*	-9	26	1	33*
COc1cc(Br)ccc1C1CC(=O)C(C)C(c2ccc(Br)cc2OC)N1 (stereo not drawn)	26	32	53*	23	20	-2	10
O=C(c1csc2c1CCCC2)N1CCN(c2ccc(F)cc2)CC1	37	10	43*	.	9	-7	31
Oc1c(Cl)cc(Cl)c2c1NCCC2	-4	69*	50*	-21	-1	-66	18
CC(Oc1cccc(Cl)c1)C(=O)Nc1ccccc1C(=O)N1CCCCC1 (stereo not drawn)	23	-4	26	2	16	9	.
Cc1c(NC(=O)C(C)OC(=O)c2cc(Cl)ccc2O)c(=O)n(-c2ccccc2)n1C (stereo not drawn)	-4	-6	10	-4	-2	0	.
Cc1c(-c2ccccc2)c(=O)oc2ccc(O)cc12	21	-4	19	-19	-26	0	.
CN(c1ccccc1C(=O)N1CCN(c2ccccc2)CC1)S(C)(=O)=O	8	6	14	-5	-4	3	.
CCOC(=O)c1n[nH]n(-c2cc(Cl)cc(Cl)c2)c1=O	2	-13	-9	-6	-17	0	.
CCCn1c(NC(=O)c2ccc(Cl)c(S(=O)(=O)N3CCCC3)c2)nc2ccccc21	25	92*	44*	47	32	6	31*
CC(Sc1nnc(-c2ccncc2)n1C)C(=O)Nc1nccs1 (stereo not drawn)	-5	3	-29	15	5	3	.
CNC(=O)c1c(O)c2cccc3c2n(c1=O)CCC3	49	-1	-14	-8	31	-2	.
CC(=O)Nc1ccc(S(=O)(=O)Nc2nc(C)nc3sc4c(c23)CCC4)cc1	12	-4	8	-15	2	-2	.
COc1cccc(CSc2nccn2C)c1	1	3	5	25	1	1	.
Nc1nnc(SCc2ccc(F)cc2)s1	11	-8	7	6	-7	2	.
COc1ccc(OCCC(=O)OCC(=O)NC2CCCCCCC2)cc1	38	-15	43*	-11	24	1	40*
Cc1ccc(C(=O)OCC(=O)Nc2ccc3c(c2)OCO3)c(O)c1	-2	.	-22	-5	-6	1	.
COc1ccc(C(=O)NC(=S)Nc2ccc(CN3CCOCC3)cc2)cc1Cl	37	2	52*	-2	14	-2	-30
CCCC1=Nc2cc(C(=O)N3CCC(C(=O)OCC)CC3)ccc2Sc2ccccc21	22	3	41*	5	-1	-3	-12
NC(=O)N/N=C/c1ccc(-c2cccc(C(F)(F)F)c2)o1	2	-25	1	16	19	2	.
O=C(COC(=O)c1cc(Br)ccc1Cl)NC1CCCC1	8	2	19	.	17	-1	.
Cc1cc([N+](=O)[O-])nn1CC(=O)NCc1nc2ccccc2[nH]1	3	1	10	8	-10	-6	.
SMILES	tim23-1 inh	SKKanGAS inh	tim10-1 inh	PfHsp90 set2	TIM10 inh	V-ATPase pHluor	tim10-1 conf
COc1ccc([C@]2(C(C)C)ON(c3ccccc3C(F)(F)F)C2=O)cc1	14	.	-43	-19	0	0	.
CCn1cc(C(=O)N[C@@H](CCSC)C(=O)NCCCN2CCOCC2)c(=O)c2cc3c(cc21)OCO3	-13	-1	2	-19	5	2	.
Cc1ccc2c(c1)S(=O)(=O)N(C)C(c1ccccc1)=C2	.	.	.	-2	.	-2	.
Cc1ccc(SCC(=O)OCC(=O)N(CCC#N)c2ccccc2)cc1	24	.	19	-24	6	1	.
Cc1ccc2nc(Cl)c(/C=N/Nc3nc(C)cc(C)n3)c(=O)n2c1	25	6	17	7	26	1	.
CC(=O)c1c(C)[nH]c(C(=O)Nc2nc(-c3ccc(-c4ccccc4)cc3)cs2)c1C	21	52*	45*	8	15	1	27
O=C(NCc1nc2ccccc2[nH]1)c1cc2ccccc2oc1=O	6	-5	41*	21	24	-3	21
O=C(O)c1ccc(CSc2nc3ccc(N4C(=O)C5C6C=CC(C6)C5C4=O)cc3s2)cc1 (stereo not drawn)	24	20	52*	-2	22	2	29
COc1ccccc1NC(=S)NCc1ccccc1Cl	44	4	16	16	14	0	.
Cc1cc(F)ccc1NCc1ccc([N+](=O)[O-])cc1	9	20	-4	15	5	1	.
CCOC(=O)C1Nc2ccc(C(F)(F)F)cc2C2c3ccccc3CC12 (stereo not drawn)	0	27	57*	-4	-9	0	53*
CCC(=O)Nc1nc2ccc3nc(C)sc3c2s1	21	-4	48*	14	23	6	23
O=C(O)c1ccc(C=C(c2nc3ccccc3s2)c2nc3ccccc3s2)cc1	34	35	59*	-12	23	-2	45*
CCOC(=O)c1ccc(NC(=O)Cn2ncc(Cl)c(Cl)c2=O)cc1	31	2	40*	-15	31	-4	18
CN(C(=O)Cn1cccc1C1=NC(c2ccccc2)CO1)c1ccccc1 (stereo not drawn)	30	-2	42*	0	21	7	18
S=c1[nH]nc(-c2ccccc2)n1/N=C/c1ccc(-c2ccccc2Cl)o1	31	5	45*	-31	25	-1	22
C=CCSc1nc2c(c(C3CC=CCC3)c1C#N)CCC2 (stereo not drawn)	35	40	41*	-2	17	-2	60*
O=[N+]([O-])c1ccc(Sc2nccn2Cc2ccccc2)c([N+](=O)[O-])c1	39	1	51*	-11	35	-80	26
